SW480 rerep: induces DNA re-replication in SW480 colon adenocarcinoma cells; SW480 DNA re-replication, Hoechst DNA content imaging, 48 h; Potency, µM (highest dose often 46.1 µM), inactives show top-dose re-replication activation, actives largely listed as activators; hit rate 1.8% among 340,000; AID 624297; further: potency means the concentration at half of the fitted maximal effect; % of control where 0% means no effect; nearly all actives have a fitted effect of over 55% in size
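SW480 cells exposed to compounds for 48 hr at 37 C, 5% CO2, then Hoechst-stained 40 min. Nuclear DNA content imaged by fluorescence scanning (405 nm excitation, 500-530 nm emission); re-replication scored as increased high-intensity nuclei.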
KB-3-1 cytotox: kills parental KB-3-1 adenocarcinoma cells; hit rate 1.4% among 400,000; KB-3-1 viability, CellTiter-Glo ATP luminescence, 72 h; Potency, µM (doses to about 46.1 µM), hits mostly cytotoxic; further: potency means the concentration at half of the fitted maximal effect; on the % scale 0 is the no-effect control and ±100 the full control effect; nearly all actives have a fitted effect of over 60% in size
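Luminescent ATP read-out (CellTiter-Glo) measures survival of drug-naive KB-3-1 cells after 72 h compound exposure at 37 °C. Titration series was screened from lowest to highest concentration, with DMSO vehicle plates as background controls.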
KCNH2 WT inh: inhibitors of human wildtype KCNH2 potassium channel. U2OS, BacMam KCNH2, thallium flux FluxOr; active compounds read low. activity change, % at 1.84 µM. hit rate 0.37% among 340,000;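 active means maximum activity change below -70%; inconclusive means maximum activity change between -70% and -50%; inactive means maximum activity change above -50%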; further: on the % scale 0 is the no-effect control and ±100 the full control effect
Target sequence (Q12809 whole entry, looked up): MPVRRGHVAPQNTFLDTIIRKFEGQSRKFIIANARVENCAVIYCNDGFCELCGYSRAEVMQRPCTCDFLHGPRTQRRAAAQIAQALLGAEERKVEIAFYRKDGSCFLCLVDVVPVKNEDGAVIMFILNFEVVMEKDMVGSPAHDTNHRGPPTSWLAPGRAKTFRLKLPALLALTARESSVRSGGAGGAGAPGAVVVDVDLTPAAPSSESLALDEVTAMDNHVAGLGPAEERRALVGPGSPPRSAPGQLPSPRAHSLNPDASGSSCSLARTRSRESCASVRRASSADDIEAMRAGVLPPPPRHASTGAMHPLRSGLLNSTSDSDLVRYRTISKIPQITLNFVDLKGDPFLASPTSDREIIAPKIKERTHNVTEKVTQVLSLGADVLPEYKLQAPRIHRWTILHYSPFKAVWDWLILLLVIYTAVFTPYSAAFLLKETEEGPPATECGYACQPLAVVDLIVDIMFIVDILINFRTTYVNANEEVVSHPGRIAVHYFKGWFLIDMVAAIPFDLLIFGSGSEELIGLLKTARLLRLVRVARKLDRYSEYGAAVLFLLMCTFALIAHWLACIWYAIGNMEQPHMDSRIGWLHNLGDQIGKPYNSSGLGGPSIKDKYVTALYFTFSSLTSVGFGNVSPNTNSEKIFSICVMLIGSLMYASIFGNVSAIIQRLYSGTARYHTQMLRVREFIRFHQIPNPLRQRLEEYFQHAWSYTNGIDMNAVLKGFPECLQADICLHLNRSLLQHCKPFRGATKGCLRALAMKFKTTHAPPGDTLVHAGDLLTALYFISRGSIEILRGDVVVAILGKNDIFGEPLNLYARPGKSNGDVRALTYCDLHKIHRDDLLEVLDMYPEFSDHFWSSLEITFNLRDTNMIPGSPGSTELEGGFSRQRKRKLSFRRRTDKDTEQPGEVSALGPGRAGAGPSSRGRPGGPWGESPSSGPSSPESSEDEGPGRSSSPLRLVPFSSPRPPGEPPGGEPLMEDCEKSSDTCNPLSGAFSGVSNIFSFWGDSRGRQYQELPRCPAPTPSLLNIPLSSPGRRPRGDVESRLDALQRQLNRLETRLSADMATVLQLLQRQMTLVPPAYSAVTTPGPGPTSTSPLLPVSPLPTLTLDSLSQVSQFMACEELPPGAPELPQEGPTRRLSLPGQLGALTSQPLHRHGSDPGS
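U2OS cells were transduced with wild-type KCNH2 virus (2.03 x 10^8 / mL) for 4 h at room temperature, then cultured overnight at 37 C. Thallium flux was read with FluxOr dye. Rate constants were normalized to DMSO controls.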
KB-V1 cytotox: kills drug-selected multidrug resistant KB-V1 cells | KB-V1 MDR cells viability, CellTiter-Glo, 72 h | Potency, µM (highest dose often 46.1 µM), usual class: cytotoxic | hit rate 3.4% among 400,000; further: potency means the concentration at half of the fitted maximal effect; on the % scale 0 is the no-effect control and ±100 the full control effect; nearly all actives have a fitted effect of over 60% in size
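Cytotoxicity toward P-gp-expressing KB-V1 cells was determined as loss of CellTiter-Glo luminescence after 72 h at 37 degrees C. Compounds were tested in quantitative HTS format across a concentration range, with curves fitted to normalized data.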
MCF10A rerep: induces DNA re-replication in MCF 10a normal breast cells; MCF 10A DNA re-replication, Hoechst nuclear intensity, 48 h; Potency, µM (doses to about 46.1 µM), for inactives: at the highest dose activity, positive = re-replication, hits mostly activators; hit rate 2.9% among 350,000; AID 624296; further: potency means the concentration at half of the fitted maximal effect; % of control where 0% means no effect; nearly all actives have a fitted effect of over 50% in size
KCNH2 3.1 block: KCNH2 3.1 (human) potassium channel inhibition. hit rate 0.95% among 340,000. AID 720553. U2OS KCNH2 3.1, thallium flux FluxOr; active compounds read low. activity change, % (tested at about 1.8 µM);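 active means maximum activity change below -70%; inconclusive means maximum activity change from -70% to -50%; inactive means maximum activity change above -50%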;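 further: thallium influx rate constant from kinetic fluorescence after stimulation buffer; on the % scale 0 is the no-effect control and ±100 the full control effect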
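We transduce U2OS cells with the mutant 3.1 virus, culture them overnight, load FluxOr with Red40 quencher for 45 min, then add stimulation buffer and read kinetically for 2 min to derive a normalized rate constant.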
An asterisk follows results filed as active; i = inactive; ? = inconclusive; . = no result given; ! = a repeat was not active; [ ] = remark or other dose. Only some compounds are listed: those with a hit (about 7.6% of all), similar ones and a draw of the others. Unless noted, the call rests on the fitted dose curve; in most records, active means well fitted curve in the direction sought with a large enough effect; inconclusive means small, poorly fitted or top-dose-only effect, or another doubt; inactive means no such curve, though single readings can be large; an effect the other way counts as inactive or inconclusive.

SMILES	SW480 rerep	KB-3-1 cytotox	KCNH2 WT inh	KB-V1 cytotox	MCF10A rerep	KCNH2 3.1 block
O=C(COc1ccc(Cl)cc1)OCc1cc(=O)n2nc(C3CC3)sc2n1	.	i	.	i	.	.
O=C(O)c1ccc(N/N=C/c2ccc(-c3cccc(Cl)c3)o2)cc1	21µM*	?	-17	i	?	-21
O=C(CCl)N1CCN(S(=O)(=O)Cc2ccccc2)CC1	211%	23µM*	0	?	?	28
COc1cc(C(=O)NC(=S)NCc2ccncc2)cc(OC)c1OC	.	i	1	?	.	5
CCCCCC(=O)N1C[C@@H](n2cc(COC(=O)c3ccccc3)nn2)[C@H](O)C[C@@H]1c1ccc(C)cc1	.	i	4	i	.	20
CN1C(C(=O)NCc2ccccc2)CC2Cn3c(nc4cc5ccccc5cc43)C21 (stereo unspecified)	1%[9.22 µM]	i	1	i	?	26
CC1CCCCN1C(=O)COC(=O)CSc1ccc(C(N)=O)cc1[N+](=O)[O-] (stereo unspecified)	6.5µM*	i	-2	i	?	17
Cc1ccc(S(=O)(=O)N(C)Cc2ccc(C(=O)N/N=C/c3ccc(OC(F)F)cc3)cc2)cc1	3%	i	?	16µM*	?	-109*
COc1ccc(S(=O)(=O)N2CCCCCC2)cc1C(=O)N(C)Cc1ccc(C(C)(C)C)cc1	-17%	?	-7	?	18µM*	-10
O=C(NC1CCCCC1)c1cc(-c2cccs2)on1	2%	i	-10	i	-14%	-71*
Nc1cnccn1	.	i	.	i	.	.
CCOC(=O)N1CCN(CCC(=O)Nc2ccc(Br)c(C)c2)CC1	-7%	?	11	18µM*	17%	0
CCOc1ccccc1NC(=O)c1nc(S(=O)(=O)Cc2cccc(C)c2)ncc1Cl	3.3µM*	5.2µM*!	-1	?	?	-9
Cc1ccccc1Nc1nc(N)nc(CSc2nc3ccccc3c(=O)n2C)n1	9%	i	0	16µM*	?	4
COc1cccc2cc(C(=O)C3=C(O)C(=O)N(CCN(C)C)C3c3ccc(F)cc3)oc12 (stereo unspecified)	8.2µM*	i	2	i	5.8µM*	-10
Cc1cccc(C(=O)Oc2ccccc2/C=N/Nc2ccc([N+](=O)[O-])cc2)c1	13µM*	?	-2	i	?	-1
Cc1ccccc1-c1nc(S(=O)(=O)c2ccc(Cl)cc2)c(NCCN2CCOCC2)o1	?	i	-3	i	21µM*	-16
Nc1ccc(N=Nc2ccccc2)c(N)n1	-25%	i	-1	?	5%	-10
CN(Cc1nc2ccccc2c(=O)[nH]1)C(=O)c1cc(-c2ccc(Br)cc2)nc2ccccc12	21%	i	-15	15µM*	?	-35
COc1ccc(NC(=O)C(NC(=O)Cc2cccs2)c2ccccc2)cc1 (stereo unspecified)	-1%	i	-4	12µM*	14%	-3
Cc1ccc(S(=O)(=O)c2nc(S(=O)(=O)c3ccccc3)sc2N2CCN(CCO)CC2)cc1	-1%	21µM*	4	?	17%	-5
CCOc1ccc(N2CC(C(=O)Nc3ccc(N4CCOCC4)cc3)CC2=O)cc1 (stereo unspecified)	?	i	-104*	i	2%	14
C=C1CC(COc2cc(=O)oc3ccccc23)(c2ccccc2)OC1=O (stereo unspecified)	28%	10µM*	20	?	2.6µM*	-12
COc1ccccc1C(CCNCc1ccccc1)c1ccc(OC(C)C)cc1 (stereo unspecified)	?	?	-2	i	18µM*	?
C=CCn1c(-c2cccs2)nc2ccccc21	-2%	i	-8	i	5%	-9
SMILES	SW480 rerep	KB-3-1 cytotox	KCNH2 WT inh	KB-V1 cytotox	MCF10A rerep	KCNH2 3.1 block
O=C1Nc2ccccc2N(C(=O)c2ccc3ccccc3c2)C1c1nc2ccccc2[nH]1 (stereo unspecified)	.	?	.	16µM*	.	.
COc1ccc(Br)cc1C(=O)Nc1cccc(NC(=O)c2ccco2)c1	-9%	i	-6	9.2µM*	5%	-15
C/C=C/c1ccc(OCC(=O)Nc2cc(Cl)ccc2-n2cncn2)c(OC)c1	-1%	i	3	i	27%	-2
CCCCCCn1c(=O)[nH]c2c(c1=O)CCC2	4%	i	4	i	5%	-2
O=C(NCCC(=O)N1CCN(c2ccccn2)CC1)c1ccc([N+](=O)[O-])cc1	-42%	i	10	i	4%	0
O=C(Nc1c(C(=O)Nc2cccc(C(F)(F)F)c2)oc2ccccc12)c1cc(=O)c2ccccc2o1	.	i	.	?	.	.
CCc1nc(SCC(=O)Nc2ccc(OC)cc2[N+](=O)[O-])n[nH]1	6%	i	-2	i	1%	2
O=C(CNS(=O)(=O)c1ccc(Br)cc1)NC1CCCC1	-1%	i	-11	i	0%	3
CCOC(=O)c1c(-c2ccc(OC)cc2)csc1NC(=O)CSc1nnc(C)c(=O)[nH]1	-1%	i	-10	i	?	-1
CC1=NOC(=O)/C1=C\c1ccc(-c2ccc(Br)cc2C(=O)O)o1	-1%	i	5	?	13%	-4
O=C(CSc1nnnn1-c1ccc2c(c1)OCO2)NCc1cccs1	-2%	i	1	i	7%	-7
Nc1ccc(N2CCCCC2)cc1N1CCCCC1	?	i	-2	i	21µM*	0
CCn1c(SCc2nc(-c3ccc(OC)c(OC)c3)no2)nnc1-c1cccs1	0%	i	-12	9.2µM*	16%	-10
CCN(Cc1ccc(Cl)s1)C(=O)c1cccc(OCc2c(C)noc2C)c1	4%	?	-4	5.8µM*	?	3
COc1ccc(N2C(N)=NC(N)=NC2(C)C)cc1	4%	?	-20	i	?	?
Cc1ccc(N(Cc2ccccc2)C(=O)c2cc(S(=O)(=O)N3CCOCC3)ccc2C)cc1	2%	i	-34	i	21%	-7
CCCn1cnc2cc(NCc3ccc(Br)cc3)ccc21	-4%	i	14	i	?	-83*
O=S(=O)(c1ccc2c(c1)nc(COc1ccc(Cl)cc1)n2CC1CCCO1)N1CCOCC1 (stereo unspecified)	8%	i	2	23µM*	10%	-20
